In PubChem BioAssay (NCATS):
Where “and” joins values, the source holds several entries; their conditions need not be identical. Identical values can stand only once. Inconclusive results are not listed. A call without a number means that no potency is given here. Values without a mark were called inactive. Calls of active or inactive are those of the source. Calls come from the whole dose curve; as a rule, active = well fitted inhibition curve with a large enough effect; inconclusive = small, poorly fitted or top-dose-only effect; inactive = flat fitted curve, though single readings scatter.

Key:
[1] = qHTS profiling for inhibitors of Plasmodium falciparum proliferation (AID 504749); note: nearly all actives have a fitted effect of over 60% in size; conditions: P. falciparum in erythrocytes, SYBR Green DNA, 72 h, at 28.7 µM (top of the series)
In short: (§1)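 P. falciparum-infected erythrocytes (0.3% parasitemia, 2.5% hematocrit) incubated with compound 72 h at 37 C, 5% CO2. Parasite DNA detected by SYBR Green after lysis, overnight at room temperature; normalised to 0.29 uM artemisinin and DMSO.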

[2] = system: 3D7; test: as above; conditions: P. falciparum in erythrocytes, SYBR Green DNA, 72 h; series mostly up to 28.7 µM
In short: as §1

[3] = system: 7G8; test: as above; conditions: P. falciparum in erythrocytes, SYBR Green DNA, 72 h; series mostly up to 28.7 µM
In short: as §1

[4] = system: AA1029; test: as above; conditions: P. falciparum in erythrocytes, SYBR Green DNA, 72 h; series mostly up to 28.7 µM
In short: as §1

[5] = system: AS120; test: as above; conditions: P. falciparum in erythrocytes, SYBR Green DNA, 72 h; series mostly up to 28.7 µM
In short: as §1

[6] = system: ATS189; test: as above; conditions: P. falciparum in erythrocytes, SYBR Green DNA, 72 h; series mostly up to 28.7 µM
In short: as §1

[7] = system: ATS95; test: as above; conditions: P. falciparum in erythrocytes, SYBR Green DNA, 72 h; series mostly up to 28.7 µM
In short: as §1

[8] = system: C2A; test: as above; conditions: P. falciparum in erythrocytes, SYBR Green DNA, 72 h; series mostly up to 28.7 µM
In short: as §1

[9] = system: CP185; test: as above; conditions: P. falciparum in erythrocytes, SYBR Green DNA, 72 h; series mostly up to 28.7 µM
In short: as §1
Potency is the fitted concentration of half-maximal effect.

## O=C(O)CC(O)C(=O)O (centres undefined)
[1]; parasite line A
  activity, negative = inhibition: 10.4%
[1]; parasite line B
  activity, negative = inhibition: 3.5%
[2]
  Potency: inactive
[3]
  Potency: inactive
[4]
  Potency: inactive
[5]
  Potency: inactive
[6]
  Potency: inactive
[7]
  Potency: inactive
[8]
  Potency: inactive
[9]
  Potency: inactive

## CCN(CC)CCNC(C(=O)OCCC(C)C)c1ccccc1 (centres undefined)
[1]; parasite line A
  activity, negative = inhibition: 6.18%
[1]; parasite line B
  activity, negative = inhibition: 14.1%
[2]
  Potency: inactive
[3]
  Potency: 12.6 µM (active)

## Oc1cn2c(n1)Nc1ccc(Cl)c(Cl)c1C2
[1]; parasite line A
  activity, negative = inhibition: 7.35%
[1]; parasite line B
  activity, negative = inhibition: -8.41%
[2]
  Potency: inactive
[3]
  Potency: inactive
[4]
  Potency: inactive
[5]
  Potency: inactive
[6]
  Potency: inactive
[7]
  Potency: inactive
[8]
  Potency: inactive
[9]
  Potency: inactive

## N[C@@H](CSCCCO)C(=O)O
[1]; parasite line A
  activity, negative = inhibition: -6.32%
[1]; parasite line B
  activity, negative = inhibition: -2.52%
[2]
  Potency: inactive
[3]
  Potency: inactive
[4]
  Potency: inactive
[5]
  Potency: inactive
[6]
  Potency: inactive
[7]
  Potency: inactive
[8]
  Potency: inactive
[9]
  Potency: inactive

## CCN(CC)CCSC(=O)C(c1ccccc1)c1ccccc1
[1]; parasite line A
  activity, negative = inhibition: 10.5% and 6.38%
[1]; parasite line B
  activity, negative = inhibition: -0.418% and -7.05%
[2]
  Potency: inactive
[3]
  Potency: inactive
[4]
  Potency: inactive
[5]
  Potency: inactive
[6]
  Potency: inactive
[7]
  Potency: inactive
[8]
  Potency: inactive
[9]
  Potency: inactive

## C[C@](N)(Cc1ccc(O)cc1)C(=O)O
[1]; parasite line A
  activity, negative = inhibition: 4.44%
[1]; parasite line B
  activity, negative = inhibition: 11.9%
[2]
  Potency: inactive
[3]
  Potency: inactive
[4]
  Potency: inactive
[5]
  Potency: inactive
[6]
  Potency: inactive
[7]
  Potency: inactive
[8]
  Potency: inactive
[9]
  Potency: inactive

## O=Cc1ccccc1C=O
[1]; parasite line A
  activity, negative = inhibition: -1.21%
[1]; parasite line B
  activity, negative = inhibition: 5.64%
[2]
  Potency: inactive
[3]
  Potency: inactive
[4]
  Potency: inactive
[5]
  Potency: inactive
[6]
  Potency: inactive
[7]
  Potency: inactive
[8]
  Potency: inactive
[9]
  Potency: inactive

## [O-][n+]1cccc(CO)c1
[1]; parasite line A
  activity, negative = inhibition: -0.247%
[1]; parasite line B
  activity, negative = inhibition: 11.6%
[2]
  Potency: inactive
[3]
  Potency: inactive
[4]
  Potency: inactive
[5]
  Potency: inactive
[6]
  Potency: inactive
[7]
  Potency: inactive
[8]
  Potency: inactive
[9]
  Potency: inactive

## CCCCc1ncc(/C=C(\Cc2cccs2)C(=O)O)n1Cc1ccc(C(=O)O)cc1
[1]; parasite line A
  activity, negative = inhibition: 6.94%
[1]; parasite line B
  activity, negative = inhibition: 4.94%
[2]
  Potency: inactive
[3]
  Potency: inactive
[4]
  Potency: inactive
[5]
  Potency: inactive
[6]
  Potency: inactive
[7]
  Potency: inactive
[8]
  Potency: inactive
[9]
  Potency: inactive

## CC1(C)OC(=O)NC1=O
[1]; parasite line A
  activity, negative = inhibition: 17.2%
[1]; parasite line B
  activity, negative = inhibition: 21.8%
[2]
  Potency: inactive
[3]
  Potency: inactive
[4]
  Potency: inactive
[5]
  Potency: inactive
[6]
  Potency: inactive
[7]
  Potency: inactive
[8]
  Potency: inactive
[9]
  Potency: inactive
